# Experimental data as given in PubChem BioAssay AID623908 (Johns Hopkins Ion Channel Center, 2012).
# About 1,500 (60%) of roughly 2,500 compounds were called active.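 How the source made its calls: active means duplicate-averaged ratio beyond 3 SD from buffer wells, up or down, though filed actives are nearly all decreases; inactive means the rest.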 The set was probably picked from earlier hits. The list is a sample of the results.
# Assay: membrane potential response in parental HEK293 cells, counter-screen for CHT activator project, cell-based, membrane potential dye (AID 623908)
# Settings: parental HEK293, membrane potential dye fluorescence (FDSS); at 10 µM; measured after EC20 choline addition
row,SMILES,ratio readout change
1,CCCCCn1c(=O)c(C(=O)Nc2c(C)n(C)n(-c3ccccc3)c2=O)c(O)c2ccccc21,inactive
2,CC[N+](CC)(CC)CCCCCCCCCC[N+](CC)(CC)CC,-41.6 (active)
3,CN1CCN(c2cc(N3CCNCC3)ccc2[N+](=O)[O-])CC1,-81.4 (active)
4,CCN1CCN(c2ccc([N+](=O)[O-])cc2C#N)CC1,-38.3 (active)
5,Cc1nc2ccc(N3CCN(C)CC3)cc2nc1C,-22.9 (active)
6,CCOc1ccc(-c2cc(C)[n+](CCN(CC)CC)c(-c3ccc(OCC)cc3)c2)cc1,inactive
